Test results: PubChem BioAssay (Tox21)
Inconclusive results are not listed. Entries that show only a call come without a potency. Unmarked numbers belong to inactive results. The source made the active and inactive calls. The call rests on the fitted dose curve.

Experiment: qHTS assay to identify small molecule antagonists of the estrogen receptor alpha (ER-alpha) signaling pathway using the BG1 cell line (AID 743080);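 further: BG1 cells stimulated with 17beta-estradiol alongside compound; nearly all actives have a fitted effect of over 25% in size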
Details: BG1Luc4E2 ERE-luciferase antagonist mode, luminescence; series mostly up to 70.3 µM
Description: National Center for Advancing Translational Sciences [NCATS]
NIH Chemical Genomics Center [NCGC]
U.S. Environmental Protection Agency [EPA]
National Institutes of Environmental Health Sciences [NIEHS]
National Toxicology Program [NTP]
U.S. Food and Drug Administration [FDA]
Estrogen receptor (ER), a nuclear hormone receptor, plays an important role in development, metabolic homeostasis and reproduction. Endocrine disrupting chemicals (EDCs) and their interactions with steroid hormone receptors like ER causes disruption of normal endocrine function. Therefore, it is important to understand the effect of environmental chemicals on the ER signaling pathway. To identify ER antagonists, BG1-Luc-4E2 cell line (provided by Dr. Michael Denison from University of California) has been used to screen the Tox21 10K compound library. BG1Luc4E2 cell line endogenously expresses full-length ER-alpha and is stably transfected with a plasmid containing four estrogen responsive elements (ERE) upstream of a luciferase reporter gene.
Tox21 Assay Protocol Summary:
BG1-Luc-4E2 cells were cultured in phenol red free assay medium containing 10% charcoal stripped FBS for 5 days before the assay was performed. The cells were dispensed at 4,000 cells/4 uL of assay medium per well into white wall/solid-bottom 1536-well plates using a Multidrop Combi (ThermoFisher Scientific, Waltham, MA) dispenser. The assay plates were incubated at a 37C and 5% CO2 for 24 h, and then 23 nL of compounds dissolved in DMSO, positive controls or DMSO only was transferred to the assay plate using a Pintool station (Kalypsys, San Diego, CA), followed by addition of 1 uL of 17beta-estradiol in assay medium using a Flying Reagent Dispenser (Aurora Discovery, San Diego, CA). After the plates were incubated at 37 C and 5% CO2 for 21.5 h, 1 uL of CellTiter-Fluor reagent (Promega, Madison, WI) of measuring cytotoxicity was added using Flying Reagent Dispenser (FRD) to each well. The assay plates were incubated at 37 C and 5% CO2 for additional 30 min and the fluorescence intensity was quantified by a ViewLux plate reader (PerkinElmer, Shelton, CT). For measuring luciferase reporter gene activity, 4 uL of ONE-Glo reagent (Promega) was added to each plate using an FRD and luminescence was quantified by a ViewLux plate reader after 30 min incubation at room temperature.

Compound	Potency	activity change, negative = inhibition
CC1CCC(CO)CC1 (stereo not given)	inactive	
CO/N=C(\C(=O)N[C@@H]1C(=O)N2C(C(=O)O)=C(CSc3nc(=O)c(O)nn3C)CS[C@H]12)c1csc(N)n1	inactive	
C[C@H]1C[C@H]2[C@@H]3CCC4=CC(=O)C=C[C@]4(C)[C@H]3C(=O)C[C@]2(C)[C@@]1(O)C(=O)CO	inactive	
Nc1c2c(nc3c1CCC3)CCCC2	inactive	
CCOC(=O)c1ccccc1	inactive	
Cc1cc(C)c(N=Nc2c(O)c(S(=O)(=O)O)cc3cc(S(=O)(=O)O)ccc23)cc1C		-1.62% [at 8.47 µM]
CC(C)(C)C(=O)Oc1ccc(S(=O)(=O)Nc2ccccc2C(=O)NCC(=O)O)cc1	inactive	
c1coc(CNc2ncnc3nc[nH]c23)c1	inactive	
CC(C)(CCC(=O)O)C(=O)O	inactive	
O=C(c1ccccc1O)c1ccccc1O	inactive	
CC1OC1C1CCC2(C)OC2C1 (stereo not given)	inactive	
COCCOC[C@H](CC1(C(=O)NC2CCC(C(=O)O)CC2)CCCC1)C(=O)Oc1ccc2c(c1)CCC2 (stereo not given in full)	inactive	
C[N+](C)(C)CCCCCCCCCC[N+](C)(C)C	inactive	
CN(C)C(=O)Oc1cccc([N+](C)(C)C)c1	inactive	
CCOC(=O)C1=NOC(c2ccccc2)(c2ccccc2)C1	inactive	
CC1(C)OC[C@@H](COC(=O)CCc2ccc(OC[C@@H](O)CNCCNC(=O)N3CCOCC3)cc2)O1	inactive	
CC(C)CCCO	inactive	
CCCC(C)C(=O)OCC (stereo not given)	inactive	
Cc1ccc(C(=O)Nc2ccc(S(=O)(=O)O)c3cc(S(=O)(=O)O)cc(S(=O)(=O)O)c23)cc1NC(=O)c1cccc(NC(=O)Nc2cccc(C(=O)Nc3cc(C(=O)Nc4ccc(S(=O)(=O)O)c5cc(S(=O)(=O)O)cc(S(=O)(=O)O)c45)ccc3C)c2)c1	inactive	
O=C(O)CC(C(=O)O)S(=O)(=O)O (stereo not given)	inactive	

Compound	Potency	activity change, negative = inhibition
O=C(O)CCSCCC(=O)O	inactive	
O=C(CO)[C@@H](O)[C@H](O)[C@H](O)CO	inactive	
CC(=O)N[C@H]1[C@H]([C@H](O)[C@H](O)CO)OC(C(=O)O)=C[C@@H]1N=C(N)N	inactive	
CN1CCC(=C2c3ccccc3CCc3cccnc32)CC1	inactive	
CC(=O)NC(=O)c1ccccc1O	inactive	
CN1[C@@H]2CC[C@H]1CC(OC(=O)C(O)c1ccccc1)C2 (stereo not given in full)	inactive	
CCN1C=CN(C)C1C (stereo not given)	inactive	
CCCCc1ccc2c(n1)[C@@H](c1ccc(OC)cc1C[C@H](C)C(=O)O)[C@H](C(=O)O)[C@H]2c1ccc2c(c1)OCO2	inactive	
Cc1ccc(C(=O)c2ccccc2)cc1	inactive	
CCN[C@@H]1C[C@H](N)[C@@H](OC2OC(CN)=CCC2N)[C@H](O)[C@H]1O[C@H]1OC[C@](C)(O)[C@H](NC)[C@H]1O (stereo not given in full)	inactive	
CN1C(C)(C)CC(O)CC1(C)C	inactive	
CCN(Cc1ccccc1)c1ccccc1	inactive	
CCCOC(=O)CC	inactive	
O=[N+]([O-])c1ccc(/C=N\O)o1	inactive	
CC(C)NNC(=O)c1ccncc1	inactive	
Nc1ccn([C@@H]2O[C@H](CO)[C@@H](O)C2O)c(=O)n1 (stereo not given in full)	inactive	
COc1ccc2cc1Oc1cc3c(cc1OC)CC[N+](C)(C)[C@H]3Cc1ccc(cc1)Oc1c(OC)c(OC)cc3c1[C@@H](C2)[N+](C)(C)CC3	inactive	
CC(=O)N1C[C@H](O)C[C@H]1C(=O)O	inactive	
CCCCCCCCCC[N+](C)(C)[O-]	inactive	
CC(=O)c1ccccc1[N+](=O)[O-]	inactive	
